High-throughput results from PubChem BioAssay.
The list is not random: actives were taken first. Their share in the collection is about 8%.
VP16 counter: inhibits Gal4-VP16 luciferase reporter, ROR gamma counter-screen | Drosophila S2 Gal4-VP16 UAS-luciferase, luminescence, 20 h | Potency, µM (series often up to 53.6 µM), hits mostly inhibitors | 310,000 tested, 3.5% active;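 note: Gal4-VP16 expression switched on by copper sulfate through the metallothionein promoter; nearly all actives have a fitted effect of over 50% in size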
TSHR antag: blocks TSH signaling through the human TSH receptor; 330,000 tested, 0.2% active; P16473; AID 504810; TSHR-expressing cells, TSH-stimulated cAMP HTRF, 2 h; hits give low values; activity change, negative = inhibition, % at 11.5 µM;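 active = activity change below a set negative limit, meaning inhibition stronger than a set level, cut at about -70% in these data; inconclusive = activity change between two set negative limits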
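Freshly harvested TSHR cells receive pin-tooled compound, then EC80 TSH at 4nM final. After 2 hours at 37 deg C, antibody in lysis buffer and cAMP-d2 are added; 30 minutes at ambient temperature precede the HTRF read.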
Coupling enz: inhibits coupling enzyme system, counter-screen for aldolase hits; coupling enzyme system counterscreen, AmpLite Red fluorescence; activity change, negative = inhibition, % at 58.2 µM, hits read low; 290,000 tested, 0.67% active; in the data active = activity change below about -30%
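Final compound at 57.5 uM, incubated 10 min at RT with coupling enzyme reagent (glyceraldehyde-3-phosphate), then 20 min with substrate and AmpLite Red detection. Fluorescence read at 525/598 nm; tests interference with the coupling assay, not aldolase inhibition.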
RORg inh: ROR gamma (mouse) transcription inhibition; Drosophila S2 Gal4-RORgamma UAS-luciferase reporter, 20 h; Potency, µM (titrated, usually from 53.6 µM), most hits filed as inhibitors; 310,000 tested, 5.4% active; AID 2551; note: nearly all actives have a fitted effect of over 60% in size
Target sequence (P51450 whole entry, looked up, the tested form may be a part): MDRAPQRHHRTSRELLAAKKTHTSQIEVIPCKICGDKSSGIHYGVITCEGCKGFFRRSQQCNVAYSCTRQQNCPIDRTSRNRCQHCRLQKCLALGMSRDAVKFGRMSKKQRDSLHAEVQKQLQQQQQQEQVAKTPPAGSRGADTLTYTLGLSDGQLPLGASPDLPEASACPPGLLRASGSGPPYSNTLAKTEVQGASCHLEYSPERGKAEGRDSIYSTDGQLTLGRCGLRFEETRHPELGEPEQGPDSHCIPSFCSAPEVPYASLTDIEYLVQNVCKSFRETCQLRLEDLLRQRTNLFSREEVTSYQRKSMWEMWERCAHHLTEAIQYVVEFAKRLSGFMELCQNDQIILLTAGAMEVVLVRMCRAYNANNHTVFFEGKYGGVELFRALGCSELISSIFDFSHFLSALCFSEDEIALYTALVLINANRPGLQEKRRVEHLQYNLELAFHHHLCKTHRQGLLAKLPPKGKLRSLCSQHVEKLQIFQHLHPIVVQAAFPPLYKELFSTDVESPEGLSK
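In this cell-based reporter format, copper sulfate (700 uM final) drives Gal4–ROR gamma fusion expression from a metallothionein promoter in Drosophila Schneider cells; compounds preincubated 1 hr, reporter read after 20 hr at ambient temperature.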
ELG1 repair inh: blocks ELG1-dependent DNA repair in HEK293T cells; 330,000 tested, 2.3% active; AID 504467; Potency, µM (doses to about 46.1 µM), most hits filed as inhibitors; HEK293T ELG1-luciferase reporter, luminescence, 16 h; DNA damage induced by 5-fluorouridine; note: nearly all actives have a fitted effect of over 55% in size
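Step one: seed 2,000 cells per well. Step two: pin-transfer compound or DMSO alongside 5-fluorouridine. Step three: incubate 16 hr, 37 °C, 5% CO2. Step four: add ONE-Glo, wait 30 min, read luminescence.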
Hits are given with their value; [ ] = another dose, or the depositor's remark. Unless noted, calls come from the whole dose curve; as a rule, active = well fitted curve in the direction sought with a large enough effect; inconclusive = small, poorly fitted or top-dose-only effect, or another doubt; inactive = no such curve, though single readings can be large; an effect the other way counts as inactive or inconclusive.

How did O=C(C[N+]12CCC(CC1)C(OC(=O)c1ccccc1)C2)c1ccc([N+](=O)[O-])cc1 (stereo not given) do in these assays?
VP16 counter: inactive; TSHR antag: inactive; Coupling enz: inactive; RORg inh: inactive; ELG1 repair inh: inconclusive

How did CSSC do in these assays?
VP16 counter: inactive; RORg inh: inactive

What do the screens show for `O=C(NC(=S)N1C[C@H]2C[C@H](C1)c1cccc(=O)n1C2)c1ccc(Cl)cc1`?
VP16 counter: inconclusive; TSHR antag: inactive; Coupling enz: inactive; RORg inh: 4.5µM; ELG1 repair inh: inactive

What do the screens show for `CC(C)[C@@]1(NC(=O)[C@H]2CC3c4cccc5[nH]cc(c45)C[C@H]3N(C)C2)O[C@@]2(O)C3CCCN3C(=O)[C@@H](Cc3ccccc3)N2C1=O` (stereo not given in full)?
VP16 counter: inactive; RORg inh: inactive[10 µM]

What do the screens show for `CN(C)P(=O)(NC(=O)c1cccn1C)N(C)C`?
VP16 counter: inactive; TSHR antag: inactive; Coupling enz: inactive; RORg inh: inactive; ELG1 repair inh: inactive

How did COC(=O)C1=C(c2ccc(-c3ccccc3)c(F)c2)C[C@@H]2CC[C@H]1N2C(=O)NCc1ccco1 do in these assays?
TSHR antag: -82.5; ELG1 repair inh: inconclusive

Results for COc1ccc(-n2nc(C(=O)NCC(=O)N3CCC4(CC3)OCCO4)c3ccccc3c2=O)c(OC)c1 ?
VP16 counter: 10µM; TSHR antag: inactive; Coupling enz: inactive; RORg inh: 6.3µM; ELG1 repair inh: inconclusive

Results for CCOc1ccc(NC(=O)c2c(C)nn(Cc3ccccc3)c2Cl)cc1 ?
VP16 counter: inactive; TSHR antag: inactive; Coupling enz: inactive; RORg inh: inactive; ELG1 repair inh: inactive

What do the screens show for `COCCNC(=O)c1c(N)n(Cc2ccco2)c2nc3ccccc3nc12`?
VP16 counter: inactive; TSHR antag: inactive; Coupling enz: inactive; RORg inh: inconclusive; ELG1 repair inh: 13µM

What do the screens show for `CC/C(=C\C=C\[C@@H]1C=C[C@@H]2CCC[C@H]2[C@@H]1C(=O)c1ccc[nH]1)[C@@H]1O[C@@H]([C@@H](C)C(=O)O)CC[C@@H]1C`?
VP16 counter: 10µM; TSHR antag: -72.2; Coupling enz: inactive; RORg inh: inconclusive; ELG1 repair inh: inactive

How did C=CC(=C)C do in these assays?
VP16 counter: inactive; RORg inh: inactive

Results for CC1=CC(=O)c2c(O)cccc2C1=O ?
VP16 counter: 13µM; Coupling enz: -48; RORg inh: 14µM

How did ClCc1ccccc1 do in these assays?
VP16 counter: inactive; RORg inh: inactive

How did NC(=O)O do in these assays?
VP16 counter: inactive; Coupling enz: inactive; RORg inh: inactive

How did CC(C)C[C@H](NC(=O)CNC(=O)[C@H](CCC(N)=O)NC(=O)[C@H](Cc1ccc(O)cc1)NC(=O)[C@@H](NC(=O)[C@H](Cc1ccc(O)cc1)NC(=O)CNC(=O)[C@@H](N)CCCN=C(N)N)C(C)C)C(=O)O do in these assays?
VP16 counter: inactive; Coupling enz: inactive; RORg inh: inactive

What do the screens show for `COc1cc(CC2(CCc3ccncc3)C(=O)NC(=O)NC2=O)cc(OC)c1OC`?
VP16 counter: inactive; TSHR antag: inactive; Coupling enz: inactive; RORg inh: inactive; ELG1 repair inh: inactive

How did O=C1Nc2ccccc2/C1=C/c1nc2ccccc2c(=O)n1-c1ccc(O)cc1 do in these assays?
VP16 counter: inactive; TSHR antag: inactive; Coupling enz: inactive; RORg inh: inactive; ELG1 repair inh: 18µM

What do the screens show for `CCCC[N+](=O)[O-]`?
VP16 counter: inactive; RORg inh: inactive

How did O=C(CSC1c2ccccc2-c2ccccc21)N/N=C/c1ccccc1O do in these assays?
VP16 counter: 17.8µM; TSHR antag: inactive; Coupling enz: inactive; RORg inh: 12.6µM; ELG1 repair inh: 3.66µM

What do the screens show for `Cc1cc(N2C(=O)CC(N3CCC(n4c(=O)[nH]c5ccccc54)CC3)C2=O)no1` (stereo not given)?
VP16 counter: inactive; TSHR antag: inactive; Coupling enz: inactive; RORg inh: 3.16µM; ELG1 repair inh: inactive

Results for Nc1c(C(=O)NCCN2CCOCC2)c2nc3ccccc3nc2n1Cc1ccco1 ?
VP16 counter: inactive; TSHR antag: inactive; Coupling enz: inactive; RORg inh: inactive; ELG1 repair inh: 21µM

How did C=CCOCC1CO1 (stereo not given) do in these assays?
VP16 counter: inactive; RORg inh: inactive

What do the screens show for `Cc1nc2ccccc2c(=O)n1-c1cc([N+](=O)[O-])cc([N+](=O)[O-])c1`?
VP16 counter: inactive; TSHR antag: inactive; Coupling enz: inactive; RORg inh: 1.12µM; ELG1 repair inh: inactive

Results for CCCCn1c(NS(=O)(=O)c2ccccc2)c(C(=O)OCC)c2nc3ccccc3nc21 ?
VP16 counter: inactive; TSHR antag: inactive; Coupling enz: inactive; RORg inh: inactive; ELG1 repair inh: inactive

What do the screens show for `O=C1NC(=S)NC(=O)C1=Cc1ccc(Br)s1`?
VP16 counter: 6.31µM; TSHR antag: inactive; Coupling enz: inactive; RORg inh: 20µM; ELG1 repair inh: inactive

What do the screens show for `CCCCn1c(NC(=O)c2ccc(Br)o2)c(C(=O)OCC)c2nc3ccccc3nc21`?
VP16 counter: inconclusive; TSHR antag: inactive; Coupling enz: -44; RORg inh: inconclusive; ELG1 repair inh: inconclusive

Results for Cc1onc(-c2ccccc2Cl)c1C(=O)OCC(=O)c1ccc2c(c1)OCCO2 ?
VP16 counter: inactive; TSHR antag: inactive; Coupling enz: inactive; RORg inh: inconclusive; ELG1 repair inh: 13µM

Results for CCN(CC)C(=O)c1ccc(NC(=O)c2cc(S(=O)(=O)N3CCCCCC3)ccc2OC)cc1 ?
TSHR antag: inactive; ELG1 repair inh: inactive

How did C=CC(=O)OCC do in these assays?
VP16 counter: inactive; RORg inh: inactive

Results for CN(C)P(=NC(=S)c1cccn1C)(N(C)C)N(C)C ?
VP16 counter: 16µM; Coupling enz: inactive; RORg inh: 7.9µM

How did COP(=O)(OC)O/C(=C\Cl)c1cc(Cl)c(Cl)cc1Cl do in these assays?
VP16 counter: inconclusive; RORg inh: inactive

What do the screens show for `COc1ccc(-c2nc3ccc(C(=O)N4CCC5(CC4)OCCO5)cc3nc2-c2ccc(OC)cc2)cc1`?
VP16 counter: inactive; TSHR antag: inactive; RORg inh: inactive; ELG1 repair inh: 16.4µM

What do the screens show for `C=C(C)[C@]12C[C@@H](C)[C@@]34OC(Cc5ccccc5)(O[C@@H]1[C@@H]3C=C(COC(=O)Cc1cc(OC)c(O)cc1I)C[C@]1(O)C(=O)C(C)=C[C@@H]41)O2`?
VP16 counter: inconclusive; Coupling enz: inactive; RORg inh: inactive

Results for O=C(Nc1ccc(Cl)cc1)N1CC2CC(C1)c1cccc(=O)n1C2 (stereo not given) ?
VP16 counter: inactive; TSHR antag: inactive; RORg inh: inactive; ELG1 repair inh: inconclusive

How did COC(=O)C1(O)CC2OC1(C)n1c3ccccc3c3c4c(c5c6ccccc6n2c5c31)C(=O)NC4 (stereo not given) do in these assays?
VP16 counter: inconclusive; Coupling enz: inactive; RORg inh: inactive[10 µM]
